Measurements taken from PubChem BioAssay (NCATS).
Inconclusive results are not listed. Calls of active or inactive are those of the source. Calls come from the whole dose curve; as a rule, active = well fitted inhibition curve with a large enough effect; inconclusive = small, poorly fitted or top-dose-only effect; inactive = flat fitted curve, though single readings scatter. *1 amine or outer side, *2 acyl side, *3 side chain or, on linkers, in order; H or OH if unused. Where a SMILES comes first, the peptide text is derived from it. [ ]: non-standard residue; d: D form. The star is where a group is joined. ξ: configuration not given here. X9 = CCC(C)(N*)C(=O)C1CC[C@@H](C(=O)N[C@@H](Cc2ccccc2)C(=O)NCC(=O)O)N1; X8 = O=C([C@@H]1CC(O)CN1[*:1])[*:2]; aIle = CC[C@@H](C)[C@H](N)C(=O)O; Thr(3ξ) = CC(O)[C@H](N)C(=O)O; ξIva = CCC(C)(N)C(=O)O; Aib = CC(C)(N)C(=O)O

experiment: P-glycoprotein substrates identified in KB-8-5-11 adenocarcinoma cell line, qHTS therapeutic library screen (AID 1346987); settings: KB-8-5-11 (P-gp overexpressing) viability, CellTiter-Glo, 72 h; series mostly up to 44.5 µM; activity change, negative = cytotoxicity: at the top concentration; note: nearly all actives have a fitted effect of over 65% in size
Method in brief: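 P-gp-mediated resistance screen: KB-8-5-11 cells treated 72 h with compounds in dose-response. CellTiter-Glo viability.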
% is set by controls: 0 for no effect and ±100 for the full control effect.

| Compound | activity change, negative = cytotoxicity | outcome |
| --- | --- | --- |
| O=C(OC[C@H]1O[C@@H](Oc2ccccc2COC(=O)C2(O)C=CCCC2O)[C@H](O)[C@@H](O)[C@@H]1O)c1ccccc1 (stereo partly drawn) | 7.94% [at 17.3 µM] (inactive) |  |
| CC1CCC2C(C)(C)C(O)C(O)CC2(C)C12Cc1c(O)cc(CO)c(C=O)c1O2 (stereo not drawn) | 5.06% [at 17.3 µM] (inactive) |  |
| C=C1C[C@@]2(O)O[C@@]3(C[C@H]2C(C)C)[C@@H](C)CC[C@@H]13 |  | inactive |
| CC1(C)CC2C3=CCC4[C@@]5(C)CC[C@H](OC6OCC(O)C(OC7OC(CO)C(O)C(O)C7O)C6O)C(C)(C)C5CC[C@@]4(C)[C@]3(C)C[C@H](O)[C@@]2(CO)[C@H](OC(=O)c2ccccc2)C1 (stereo partly drawn) | -4.21% [at 9.29 µM] (inactive) |  |
| CC1(C)CC[C@]2(C(=O)O)CC[C@]3(C)C(=CCC4[C@@]5(C)CC[C@H](O[C@H]6O[C@H](C(=O)O)[C@@H](O)[C@H](O[C@@H]7O[C@H](CO)[C@H](O)[C@H](O)[C@H]7O)[C@H]6O)C(C)(C)C5CC[C@]43C)[C@@H]2C1 (stereo partly drawn) |  | inactive [at 9.29 µM] |
| CC[C@@H](C)[C@H](NC(=O)C(C)(C)NC(=O)[C@H](CCC(N)=O)NC(=O)C(C)(CC)NC(=O)[C@H](Cc1c[nH]c2ccccc12)NC(C)=O)C(=O)N[C@H](C(=O)NC(C)(C)C(=O)N[C@@H](CC(C)C)C(=O)NC(C)(C)C(=O)N1CCC[C@H]1C(=O)N[C@@H](CCC(N)=O)C(=O)NC(C)(C)C(=O)N1CC(O)C[C@H]1C(=O)NC(C)(CC)C(=O)C1CC[C@@H](C(=O)N[C@@H](Cc2ccccc2)C(=O)NCC(=O)O)N1)C(C)O (stereo partly drawn) (Ac-W[ξIva]Q[Aib][aIle][Thr(3ξ)][Aib]L[Aib]PQ[Aib][X8]-X9) | -19% [at 5.11 µM] (inactive) |  |
| O=C(O)c1cccc(C(=O)CCC2OC(n3cnc4c(=O)[nH]cnc43)C(O)C2O)c1 (stereo not drawn) |  | inactive [at 17.3 µM] |
| Cc1c(C)c(NCC(=O)N(C)C2CCN(Cc3ccc(C(N)=O)cc3)CC2)c(C)c(C)c1N |  | inactive |
| CCCO[C@@H]1O[C@H](CO)[C@@H](O)[C@H](O)[C@H]1O[C@@H]1OC[C@@H](O)[C@H](O)[C@H]1O | 7.6% (inactive) |  |
| C=C1CC23CC1CCC2C12OC(=O)C(C)(C(O)CC1O)C2C3C(=O)O (stereo not drawn) | 6.23% (inactive) |  |
| C/C=C/C=C/C1=C2C(=O)C3(C)C4C(C(=O)CC(O)/C=C/C)=C(O1)C1(C)C2C2(C)OC1(O)C4(C)OC23O (stereo not drawn) | -5.21% [at 17.3 µM] (inactive) |  |
| COc1ccc(C2OCC3C(c4cc(OC)c5c(c4)OCO5)OCC23)cc1OC (stereo not drawn) | -17.5% [at 17.3 µM] (inactive) |  |
| CCCCS(=O)(=O)NC(Cc1ccc(OCCCCC2CCNCC2)cc1)C(=O)O (stereo not drawn) | 0.242% (inactive) |  |
